In PubChem BioAssay AID1224862 (National Center for Advancing Translational Sciences (NCATS), 2016):
Records with an inconclusive call do not appear. Entries that show only a call come without a potency. Active and inactive are the calls of the source. Calls follow the shape of the dose curve; as a rule, active = well fitted cell-killing curve with a large enough effect; inconclusive = small, poorly fitted or top-dose-only effect, or effect the other way; inactive = flat fitted curve, though single readings scatter.

Test: Compound cytotoxicity measured by an ATP content assay as a counter-screen for lead compounds in human astrocytoma cell line (SNB-19)
In short: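 Cell viability was measured as ATP content by luminescence in SNB-19 astrocytoma cells in RPMI 1640 with 10% FBS. Compounds were incubated for set times such as 6, 24 or 72 h, and cytotoxicity was expressed as percent inhibition.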

Structure (SMILES) | Potency
CC(C)OC(=O)CCCC=CC[C@@H]1[C@H](C=C[C@@H](O)COc2cccc(C(F)(F)F)c2)[C@H](O)C[C@@H]1O | inactive
C[C@H](NC(=O)C(=O)Nc1ccccc1C(C)(C)C)C(=O)N[C@@H](CC(=O)O)C(=O)COc1c(F)c(F)cc(F)c1F | inactive
O=C1C[C@@H](c2ccc(O)cc2)Oc2cc(O)cc(O)c21 | inactive
CC(C(=O)O)c1ccc(C(=O)c2ccccc2)s1 (configuration not stated) | inactive
N#C/C(=C\c1ccc(O)c(O)c1)C(=O)Nc1ccccc1 | inactive
O=c1oc2cc(O)ccc2s1 | inactive
COc1cc(NC(C)CCCN)c2ncccc2c1 (configuration not stated) | inactive
O=C(O)c1ccccc1NCCc1ccccc1 | inactive
[O-][n+]1ccccc1SSc1cccc[n+]1[O-] | 0.708 µM (active)
N#CC1(c2ccc(NC(=O)c3cccnc3NCc3ccncc3)cc2)CCCC1 | inactive
O=C(Nc1ccc(OC(F)(F)F)cc1)c1sccc1NCc1ccnc2ccccc12 | inactive
O=C(Oc1ccccc1)c1cccc(C(=O)Oc2ccccc2)c1 | inactive
O=C1C(Cl)=C(NCCN2CCOCC2)C(=O)c2ncccc21 | 6.15 µM (active)
CCCCCCCCCCCC(=O)[O][Sn]([CH2]CCC)([CH2]CCC)[O]C(=O)CCCCCCCCCCC | inactive
O=C1NC(=O)C(=Cc2ccc(-c3ccc(F)cc3)o2)S1 | inactive
COc1cc2nc(-c3ccc(N4CCN(C)CC4)cc3)nc(NCCN3CCOCC3)c2cc1OC | inactive
CN(C)c1cc(NC(=O)CNC(C)(C)C)c(O)c2c1C[C@@H]1C[C@H]3[C@H](N(C)C)C(=O)C(C(N)=O)=C(O)[C@@]3(O)C(=O)C1=C2O | inactive
